The panel holds about 83,000 compounds, 20% with a hit somewhere; the sample as a whole holds those more often.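 Single-dose data. Exposure time 48 hours. Values below 10 considered active.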 A number with no mark means an inactive call. Activity calls are given as the source filed them.
These molecules were tested on NCI-H23 lung (assay: NCI-60 one-dose screen, 48 h (100 = growth as untreated, 0 = no growth, -100 = all killed)). Settings: 10 µM unless noted.
Method: Growth inhibition of the NCI-H23 human Non-Small Cell Lung tumor cell line is measured as a screen for anti-cancer activity. Cells are grown in 96 well plates and exposed to the test compound for 48 hours. Compounds are tested at a single concentration, which is 10^-5 M for most compounds. The reported endpoint is percent growth (GI% or GIPRCNT), where numbers from 0 - 100% represent growth inhibition, and numbers from -100% - 0 represent cell death. For example, a value of 40 represents 60% growth inhibition. A value of 0 means no net growth occurred over the course of the experiment. A value of -40 indicates 40% of cells at the beginning of the experiment died by the end of the experiment. A value of -100 means all cells are dead at the end of the experiment.
NCI-60 Human Tumor Cell Lines Screen was performed using the standard one-dose NCI protocol, which is described in more detail at https://dtp.cancer.gov/discovery_development/nci-60/default.htm.
Compounds with GIPRCNT values below 10 were considered active. Activity score was based on GIPRCNT using the following formula: […]
Score is 0 for GIPRCNT values of 100 or above, 50 for GIPRCNT values of 0, and 100 for GIPRCNT values of -100.

| Structure (SMILES) | growth |
| --- | --- |
| CCOC(=O)c1sc(-c2ccc(OS(=O)(=O)C[C@]34CCC(CC3=O)C4(C)C)c(C=O)c2)nc1C | 28.5% |
| COc1ccc(/C=C/C(=O)c2ccc3cc(OC)c(OC)cc3c2)cc1OC | 51.7% |
| COc1cc(C(=O)NN=C2c3ccccc3-c3ccccc32)cc(OC)c1OC | 62% |
| O=C(Nc1ncc(Cc2cccc(C(F)(F)F)c2)s1)C1COc2ccccc2O1 (stereo not given) | 88.6% |
| NCCOc1ncccc1/C=C1\c2ccccc2-c2ccc([N+](=O)[O-])cc21 | -68.1% (active) |
| CN1C(=O)N(C)C2C1NN=c1s/c(=C\c3ccc(Cl)cc3Cl)c(=O)n12 (stereo not given) | 29% |
| Cc1cccc(NC(=O)c2sc3nc4c(cc3c2N)CCCC4)c1C | 30.2% |
| CC(C)C[C@H](C(=O)N[C@H](C(N)=O)C(C)C)N1CC=CCN(OCc2ccccc2)S1(=O)=O | 111% [2.5 µM] |
| CN(C)c1ccc(N=Cc2ccc(N3CCOCC3)cc2)cc1 | 68.5% |
| Cc1ccc(N=NC2C(=O)N(c3ccc(Cl)cc3)N(c3ccc(Cl)cc3)C2=O)cc1 | 95.6% |
| O=c1c2cc(F)cc(Cl)c2sc2c(Cl)nc3ccccc3c12 | 90.5% |
| CCOC(=O)CSc1c(-c2ccccc2)c2cc(Cl)ccc2[nH]c1=O | 101% |
| CC(=O)c1ccc(NC(=O)Nc2ccc(S(=O)(=O)Nc3ccc(Cl)nn3)cc2)cc1 | 96.4% |
| COc1ccc(-c2nc(-c3ccccn3)c(-c3ccccn3)n2CC(C)C)cc1OC1CCCC1 | 31.2% |
| COc1ccc(C)c2sc(N(Cc3cccnc3)C(=O)c3ccc(C#N)cc3)nc12 | 7.42% (active) |
| O=C1NC(=O)C(=Cc2cn(Cc3cn(Cc4ccc(Cl)cc4Cl)nn3)c3ccccc23)C(=O)N1 | 81.4% |
| Nc1ccc(C2c3ccccc3Oc3ccccc32)cc1 | 99.1% |
| COc1ccc(C2C3=C(COC3=O)N(CCO)c3cc4c(cc32)OCCO4)cc1 (stereo not given) | 97.2% |
| CCOC(=O)c1sc(-c2ccc(OS(=O)(=O)c3ccccc3[N+](=O)[O-])c(C=O)c2)nc1C | 50.6% |
| Nc1ccc(-n2c(=O)oc3ccc(Cl)cc3c2=O)c(Cl)c1 | -4.26% (active) |

| Structure (SMILES) | growth |
| --- | --- |
| CN1CCN(Cc2ccc(C(=O)Nc3cncc(C#Cc4cnc(N)c5ccccc45)c3)cc2C(F)(F)F)CC1 | -41.8% (active) |
| Nc1nc(Nc2cccc(F)c2)nc2ccccc12 | 38.7% |
| COc1ccc(-n2c(C(O)c3ccccc3)nn(CN3CCOCC3)c2=S)cc1 (stereo not given) | 99.4% |
| O=C(Nc1ccc(Br)cc1F)c1cc(F)ccc1O | 3.95% (active) |
| NCCOc1ccccc1/C=C1\c2ccccc2-c2ccc([N+](=O)[O-])cc21 | 1.49% (active) |
| CC1=NCC2NC(=O)NC(C)=C12 (stereo not given) | 103% |
| O=C(Nc1ccc(-c2nc3cc4ccccc4cc3[nH]2)cc1)c1cccc(Br)c1 | 54.1% |
| O=c1oc2ccc(I)cc2c(=O)n1-c1ccc(Cl)cc1F | -9.99% (active) |
| NC(=O)CSc1nc(-c2ccc(F)cc2)cc(-c2ccco2)n1 | 98.7% |
| COc1ccc(N)c(-c2cc3c(c4c2[nH]c2ccc(OC)cc24)CCCC3)c1 | 91.2% |
| COc1ccc(CCN2C(=O)CCSC2=S)cc1OC | 103% |
| O=C(NCc1ccco1)C1CN(c2ccc(Cl)cc2)N(c2ccc(Cl)cc2)C1=O (stereo not given) | 59.5% |
| CCC(C)(C)C(=O)O[C@H]1C[C@@H](C)C=C2C=C[C@H](C)[C@H](CC[C@@H]3CC=CC(=O)O3)[C@H]21 | 78% |
| COC(=O)[C@H]1CCCN1C(=O)[C@H]1CCCN1C(=O)[C@H](Cc1c[nH]c2ccccc12)NC(=S)Nc1cc(C(F)(F)F)cc(C(F)(F)F)c1 | 65.2% |
| O=Cc1cc2ccccc2nc1Nc1nccs1 | 52.4% |
| CC(=O)c1ccc(Nc2nc(NCCO)nc(Nc3ccc(Cl)cc3)n2)cc1 | 99.1% |
| COc1cc(/C=C2\CN(C)C/C(=C\c3cc(CN4CCOCC4)c(O)c(OC)c3)C2=O)cc(CN2CCOCC2)c1O | 37.3% |
| COc1ccc(/C=C2/SC(=O)N(CC(=O)N3CCN(c4cc5c(cc4F)c(=O)c(C(=O)O)cn5C4CC4)CC3)C2=O)cc1 | 100% |
| O=C(Nc1ccc(I)cc1F)c1cc(Cl)ccc1O | 1.96% (active) |
| Fc1ccc(Oc2ccc(Nc3ncnc4onc(-c5ccccc5)c34)cc2)cc1 | 104% |

From PubChem BioAssay (NCI)
